Results taken from PMC11006913.
Positions count from the first letter of the chain named.

How the values were obtained:
Assay in all cases: PBM; 200 nM protein, PBS
Details in all cases: dsDNA, one strand shown
[1] = molecular target: HOXD13 (Homo sapiens, UniProt P35453 263-343, T313R)
[2] = molecular target: ALX3 (Homo sapiens, UniProt O95076 139-225, N203Q)
[3] = molecular target: ALX3 (Homo sapiens, UniProt O95076 139-225)
[4] = molecular target: ALX3 (Homo sapiens, UniProt O95076 139-225, L168Q)
[5] = molecular target: ALX3 (Homo sapiens, UniProt O95076 139-225, L168V)
[6] = molecular target: ALX3 (Homo sapiens, UniProt O95076 139-225, N203S)
[7] = molecular target: T1, NKX2-6 (Homo sapiens, UniProt A6NCS4 118-204)
T1 sequence: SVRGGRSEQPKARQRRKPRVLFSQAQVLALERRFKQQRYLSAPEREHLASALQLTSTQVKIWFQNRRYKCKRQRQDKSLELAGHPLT

[8] = molecular target: HOXD13 (Homo sapiens, UniProt P35453 263-343)
[9] = molecular target: HOXD13 (Homo sapiens, UniProt P35453 263-343, T313A)
[10] = molecular target: T2, NKX2-6 (Homo sapiens, UniProt A6NCS4 118-204, F151L)
T2 sequence: T1 sequence with F34L

[11] = molecular target: HOXA2 (Homo sapiens, UniProt O43364 129-215, R185K)
Sequence of HOXA2 (O43364 129-215 R185K): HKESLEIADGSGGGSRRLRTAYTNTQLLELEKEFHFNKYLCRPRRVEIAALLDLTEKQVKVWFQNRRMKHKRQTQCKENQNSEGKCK

Sequence of ALX3 (Homo sapiens, UniProt O95076 139-225, L168V) (O95076 139-225 L168V): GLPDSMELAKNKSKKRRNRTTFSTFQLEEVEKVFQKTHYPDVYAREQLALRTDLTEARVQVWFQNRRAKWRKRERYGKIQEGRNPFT
Sequence of HOXD13 (Homo sapiens, UniProt P35453 263-343, T313R) (P35453 263-343 T313R): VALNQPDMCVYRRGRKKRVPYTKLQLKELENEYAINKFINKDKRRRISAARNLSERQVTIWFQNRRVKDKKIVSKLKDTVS
Sequence of ALX3 (Homo sapiens, UniProt O95076 139-225, N203Q) (O95076 139-225 N203Q): as the sequence (O95076 139-225 L168V) above, with V30L, N65Q counted along it
Sequence of HOXD13 (Homo sapiens, UniProt P35453 263-343, T313A) (P35453 263-343 T313A): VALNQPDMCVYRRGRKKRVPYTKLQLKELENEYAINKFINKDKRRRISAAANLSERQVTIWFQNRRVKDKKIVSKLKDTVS
Sequence of ALX3 (Homo sapiens, UniProt O95076 139-225, N203S) (O95076 139-225 N203S): as the sequence (O95076 139-225 L168V) above, with V30L, N65S counted along it
Sequence of ALX3 (Homo sapiens, UniProt O95076 139-225, L168Q) (O95076 139-225 L168Q): as the sequence (O95076 139-225 L168V) above, with V30Q counted along it
Sequence of ALX3 (Homo sapiens, UniProt O95076 139-225) (O95076 139-225): as the sequence (O95076 139-225 L168V) above, with V30L counted along it
Sequence of HOXD13 (Homo sapiens, UniProt P35453 263-343) (P35453 263-343): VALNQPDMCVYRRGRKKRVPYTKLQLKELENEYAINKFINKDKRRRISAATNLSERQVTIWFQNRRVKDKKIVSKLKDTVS

For CATTTATA, the binding signal [1] was 10.7 upbm affinity estimate (log intensity, higher = more binding, comparable within an allelic series).

With CACCGCCG the binding signal [2] was 7.75 upbm affinity estimate (log intensity, higher = more binding, comparable within an allelic series), the binding signal [3] was 7.68 upbm affinity estimate (log intensity, higher = more binding, comparable within an allelic series) and the binding signal [4] was 7.66 upbm affinity estimate (log intensity, higher = more binding, comparable within an allelic series). The binding signal [5] was 7.7 upbm affinity estimate (log intensity, higher = more binding, comparable within an allelic series) and the binding signal [6] was 7.75 upbm affinity estimate (log intensity, higher = more binding, comparable within an allelic series).

With ATCACAGA the binding signal [2] was 8.15 upbm affinity estimate (log intensity, higher = more binding, comparable within an allelic series), the binding signal [3] was 9.21 upbm affinity estimate (log intensity, higher = more binding, comparable within an allelic series) and the binding signal [6] was 8.16 upbm affinity estimate (log intensity, higher = more binding, comparable within an allelic series).

TATTATAA was tested, and the binding signal [2] was 8.66 upbm affinity estimate (log intensity, higher = more binding, comparable within an allelic series) and the binding signal [6] was 8.67 upbm affinity estimate (log intensity, higher = more binding, comparable within an allelic series).

CTTTTATA was tested, and the binding signal [1] was 10.7 upbm affinity estimate (log intensity, higher = more binding, comparable within an allelic series).

For AATATTAA, the binding signal [2] was 8.6 upbm affinity estimate (log intensity, higher = more binding, comparable within an allelic series) and the binding signal [6] was 8.69 upbm affinity estimate (log intensity, higher = more binding, comparable within an allelic series).

With GCATTAGA the binding signal [2] was 8.11 upbm affinity estimate (log intensity, higher = more binding, comparable within an allelic series), the binding signal [3] was 9.95 upbm affinity estimate (log intensity, higher = more binding, comparable within an allelic series) and the binding signal [6] was 8.12 upbm affinity estimate (log intensity, higher = more binding, comparable within an allelic series).

With ATTTGACC the binding signal [2] was 8.13 upbm affinity estimate (log intensity, higher = more binding, comparable within an allelic series), the binding signal [3] was 9.49 upbm affinity estimate (log intensity, higher = more binding, comparable within an allelic series) and the binding signal [6] was 8.24 upbm affinity estimate (log intensity, higher = more binding, comparable within an allelic series).

ACGTTAGT was tested, and the binding signal [2] was 8.16 upbm affinity estimate (log intensity, higher = more binding, comparable within an allelic series), the binding signal [3] was 9.39 upbm affinity estimate (log intensity, higher = more binding, comparable within an allelic series) and the binding signal [6] was 8.22 upbm affinity estimate (log intensity, higher = more binding, comparable within an allelic series).

In the case of CCCGGCCA, the binding signal [1] is reported as 9.5 upbm affinity estimate (log intensity, higher = more binding, comparable within an allelic series), the binding signal [7] is reported as 9.65 upbm affinity estimate (log intensity, higher = more binding, comparable within an allelic series) and the binding signal [8] is reported as 9.64 upbm affinity estimate (log intensity, higher = more binding, comparable within an allelic series). For the same sequence, the binding signal [9] was 9.63 upbm affinity estimate (log intensity, higher = more binding, comparable within an allelic series) and the binding signal [10] was 9.26 upbm affinity estimate (log intensity, higher = more binding, comparable within an allelic series).

In the case of TCTATTAA, the binding signal [1] is reported as 10.7 upbm affinity estimate (log intensity, higher = more binding, comparable within an allelic series).

With AGTTACAG the binding signal [2] was 8.16 upbm affinity estimate (log intensity, higher = more binding, comparable within an allelic series), the binding signal [3] was 8.82 upbm affinity estimate (log intensity, higher = more binding, comparable within an allelic series) and the binding signal [6] was 8.25 upbm affinity estimate (log intensity, higher = more binding, comparable within an allelic series).

In the case of CATCTTAA, the binding signal [1] is reported as 10.1 upbm affinity estimate (log intensity, higher = more binding, comparable within an allelic series) and the binding signal [8] is reported as 10.5 upbm affinity estimate (log intensity, higher = more binding, comparable within an allelic series).

For GTTATGCA, the binding signal [2] was 8.13 upbm affinity estimate (log intensity, higher = more binding, comparable within an allelic series), the binding signal [3] was 9.19 upbm affinity estimate (log intensity, higher = more binding, comparable within an allelic series) and the binding signal [6] was 8.22 upbm affinity estimate (log intensity, higher = more binding, comparable within an allelic series).

In the case of CTCATCAA, the binding signal [2] is reported as 8.12 upbm affinity estimate (log intensity, higher = more binding, comparable within an allelic series), the binding signal [3] is reported as 9.41 upbm affinity estimate (log intensity, higher = more binding, comparable within an allelic series) and the binding signal [6] is reported as 8.16 upbm affinity estimate (log intensity, higher = more binding, comparable within an allelic series).

GCCTCCAC was tested, and the binding signal [1] was 9.56 upbm affinity estimate (log intensity, higher = more binding, comparable within an allelic series), the binding signal [7] was 9.6 upbm affinity estimate (log intensity, higher = more binding, comparable within an allelic series) and the binding signal [8] was 9.59 upbm affinity estimate (log intensity, higher = more binding, comparable within an allelic series). For the same sequence, the binding signal [9] was 9.61 upbm affinity estimate (log intensity, higher = more binding, comparable within an allelic series) and the binding signal [10] was 9.3 upbm affinity estimate (log intensity, higher = more binding, comparable within an allelic series).

ATCGCTAA was tested, and the binding signal [2] was 8.25 upbm affinity estimate (log intensity, higher = more binding, comparable within an allelic series), the binding signal [3] was 9.67 upbm affinity estimate (log intensity, higher = more binding, comparable within an allelic series) and the binding signal [6] was 8.28 upbm affinity estimate (log intensity, higher = more binding, comparable within an allelic series).

In the case of ATTCATGG, the binding signal [1] is reported as 10.2 upbm affinity estimate (log intensity, higher = more binding, comparable within an allelic series) and the binding signal [8] is reported as 10.8 upbm affinity estimate (log intensity, higher = more binding, comparable within an allelic series).

In the case of ATAACACG, the binding signal [1] is reported as 10.1 upbm affinity estimate (log intensity, higher = more binding, comparable within an allelic series) and the binding signal [8] is reported as 10.7 upbm affinity estimate (log intensity, higher = more binding, comparable within an allelic series).

TTATAGAA was tested, and the binding signal [2] was 8.31 upbm affinity estimate (log intensity, higher = more binding, comparable within an allelic series), the binding signal [3] was 9.6 upbm affinity estimate (log intensity, higher = more binding, comparable within an allelic series) and the binding signal [6] was 8.38 upbm affinity estimate (log intensity, higher = more binding, comparable within an allelic series).

With AGATTTTA the binding signal [2] was 8.19 upbm affinity estimate (log intensity, higher = more binding, comparable within an allelic series), the binding signal [3] was 9.08 upbm affinity estimate (log intensity, higher = more binding, comparable within an allelic series) and the binding signal [6] was 8.26 upbm affinity estimate (log intensity, higher = more binding, comparable within an allelic series).

In the case of TATAAACA, the binding signal [1] is reported as 10.7 upbm affinity estimate (log intensity, higher = more binding, comparable within an allelic series).

With CCTGGCCC the binding signal [2] was 7.75 upbm affinity estimate (log intensity, higher = more binding, comparable within an allelic series), the binding signal [3] was 7.59 upbm affinity estimate (log intensity, higher = more binding, comparable within an allelic series) and the binding signal [4] was 7.65 upbm affinity estimate (log intensity, higher = more binding, comparable within an allelic series). For the same sequence, the binding signal [5] was 7.67 upbm affinity estimate (log intensity, higher = more binding, comparable within an allelic series) and the binding signal [6] was 7.74 upbm affinity estimate (log intensity, higher = more binding, comparable within an allelic series).

In the case of CCTAACAG, the binding signal [2] is reported as 8.02 upbm affinity estimate (log intensity, higher = more binding, comparable within an allelic series), the binding signal [3] is reported as 8.92 upbm affinity estimate (log intensity, higher = more binding, comparable within an allelic series) and the binding signal [4] is reported as 8.23 upbm affinity estimate (log intensity, higher = more binding, comparable within an allelic series). The binding signal [5] was 8.19 upbm affinity estimate (log intensity, higher = more binding, comparable within an allelic series) and the binding signal [6] was 8.09 upbm affinity estimate (log intensity, higher = more binding, comparable within an allelic series).

For CTAACAAC, the binding signal [2] was 8.26 upbm affinity estimate (log intensity, higher = more binding, comparable within an allelic series), the binding signal [3] was 9.15 upbm affinity estimate (log intensity, higher = more binding, comparable within an allelic series) and the binding signal [6] was 8.24 upbm affinity estimate (log intensity, higher = more binding, comparable within an allelic series).

CTCGTTAA was tested, and the binding signal [1] was 10.7 upbm affinity estimate (log intensity, higher = more binding, comparable within an allelic series), the binding signal [11] was 13.1 upbm affinity estimate (log intensity, higher = more binding, comparable within an allelic series) and the binding signal [8] was 12.1 upbm affinity estimate (log intensity, higher = more binding, comparable within an allelic series). For the same sequence, the binding signal [9] was 12 upbm affinity estimate (log intensity, higher = more binding, comparable within an allelic series).

For CTTATTGC, the binding signal [1] was 10.1 upbm affinity estimate (log intensity, higher = more binding, comparable within an allelic series) and the binding signal [8] was 10.7 upbm affinity estimate (log intensity, higher = more binding, comparable within an allelic series).

CATCGGGC was tested, and the binding signal [1] was 9.55 upbm affinity estimate (log intensity, higher = more binding, comparable within an allelic series), the binding signal [8] was 9.52 upbm affinity estimate (log intensity, higher = more binding, comparable within an allelic series) and the binding signal [9] was 9.62 upbm affinity estimate (log intensity, higher = more binding, comparable within an allelic series).

For ACGGTCCC, the binding signal [1] was 9.51 upbm affinity estimate (log intensity, higher = more binding, comparable within an allelic series), the binding signal [8] was 9.34 upbm affinity estimate (log intensity, higher = more binding, comparable within an allelic series) and the binding signal [9] was 9.69 upbm affinity estimate (log intensity, higher = more binding, comparable within an allelic series).
